# From PubChem BioAssay
# HEK293 tox: HEK 293 cell cytotoxicity | HEK 293 viability, ATP luminescence (CellTiter-Glo), 48-72 h | Potency, µM (doses to about 115 µM), for inactives: at the highest dose activity change, negative = cytotoxicity, most hits filed as inhibitors | 6.6% of 94,000 active | AID 1345083; further: nearly all actives have a fitted effect of over 60% in size
#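 CellTiter-Glo luminescence (cellular ATP) was read after 48 or 72 hr of compound exposure at 37 degree Celsius. Cells were HEK 293 plated at 250 cells/well.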
# Luciferase inh: Photinus pyralis luciferase inhibition; purified P. pyralis luciferase, luminescence, biochemical; Potency, µM (doses to about 115 µM), hits mostly inhibitors; 2.5% of 76,000 active; AID 1347043; further: nearly all actives have a fitted effect of over 65% in size
# Target sequence (P08659 whole entry, looked up): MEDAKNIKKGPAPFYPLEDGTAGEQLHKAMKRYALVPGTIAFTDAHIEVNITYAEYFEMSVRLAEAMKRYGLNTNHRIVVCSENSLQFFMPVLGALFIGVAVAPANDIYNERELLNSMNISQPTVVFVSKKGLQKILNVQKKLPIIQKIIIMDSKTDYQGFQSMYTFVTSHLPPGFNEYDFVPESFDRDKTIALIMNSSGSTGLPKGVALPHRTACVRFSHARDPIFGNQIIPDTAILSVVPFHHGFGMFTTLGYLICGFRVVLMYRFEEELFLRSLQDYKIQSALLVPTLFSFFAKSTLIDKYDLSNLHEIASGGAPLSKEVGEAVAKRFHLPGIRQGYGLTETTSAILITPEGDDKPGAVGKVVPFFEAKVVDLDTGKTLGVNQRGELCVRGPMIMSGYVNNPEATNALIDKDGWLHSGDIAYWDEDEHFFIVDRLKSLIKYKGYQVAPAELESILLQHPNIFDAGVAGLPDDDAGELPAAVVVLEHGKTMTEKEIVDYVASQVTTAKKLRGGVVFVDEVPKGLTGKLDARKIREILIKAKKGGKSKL
#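 Cell-free enzyme assay, 10nM P. pyralis luciferase, luciferin and ATP each at 10uM. Inhibition profiled over a 6-point titration, read as luminescence.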
# hNpr1 antagonist: antagonists of human natriuretic peptide receptor Npr1; P16066; HEK293 hNpr1 GloSensor cGMP, ANP-stimulated luminescence; Potency, µM (highest dose often 46.3 µM), inactives show top-dose activity change, negative = inhibition, actives largely listed as inhibitors; 1.6% of 76,000 active; AID 1347048; calls by dose curve; further: nearly all actives have a fitted effect of over 60% in size
#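 Compound pre-incubated 30 min at room temperature on GloSensor-loaded HEK293 cells stably carrying hNpr1 and the pGS-40F cGMP biosensor. Stimulation uses hNppA at 0.1 nM final; luminescence is taken at baseline and 20 min post-agonist.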
# 3T3 cytotox: cytotoxic compounds in NIH 3T3 cells. NIH 3T3 viability, CellTiter-Glo ATP luminescence, 48-72 h. Potency, µM (titrated, usually from 96.7 µM), for the others: at the top dose activity change, negative = cytotoxicity, usual class: inhibitors. 4.3% of 94,000 active; further: nearly all actives have a fitted effect of over 55% in size
#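 Cells were seeded at 400 per well, treated with pin-transferred compound, and kept 48 or 72 hr at 37 °C before CellTiter-Glo addition and luminescence imaging of cellular ATP.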
# * hit, by the source's call; i = inactive; ? = inconclusive; · = no result given; ! = a repeat was not active; [ ] = dose if it differs, or a comment. Rows were chosen to be rich in hits. Some 11% of all compounds tested hit in one or more screens of this group. Unless noted, the call rests on the fitted dose curve; in most records, active means well fitted curve in the direction sought with a large enough effect; inconclusive means small, poorly fitted or top-dose-only effect, or another doubt; inactive means no such curve, though single readings can be large; an effect the other way counts as inactive or inconclusive. On the % scale 0 is the no-effect control and ±100 the full control effect; potency means the concentration at half of the fitted maximal effect.
SMILES,HEK293 tox,Luciferase inh,hNpr1 antagonist,3T3 cytotox
O=C(NCC(F)(F)F)C1CCN(Cc2ccccc2-c2cccnc2)CC1,-3%,·,·,-9%
CN(C)c1cccc(C(=O)N2CCC(n3cc(-c4nc(-c5ccccc5)no4)nn3)C2)c1 (stereo unspecified),28µM*,32µM*,?,?
OCc1ccc(CN2C[C@H](O)C[C@H]2c2nc(-c3ccccc3)no2)o1,-8%[172 µM],45µM*,4%[70.6 µM],-14%[174 µM]
CCN(CC)c1cc(CCC(=O)NCc2cccs2)ccn1,i,i,-14%,-1%
CN1Cc2ccc(Nc3ccccc3)nc2C(C)(C(=O)NCc2cccs2)C1 (stereo unspecified),71µM*,i,-20%[70.6 µM],?
OC[C@@H]1CNC[C@H]1C1CCN(Cc2ccc(Cl)c(F)c2)CC1,40µM*,i,5%,?
O=C1Cc2c(-c3ccc4ccccc4c3)n[nH]c2CN1CCc1ccncc1,?,i,-20%[70.6 µM],?
CCOc1cc(C)c(CN2CCCC(O)(CN(C)C)C2)cc1C(C)C (stereo unspecified),35µM*,i,1%,40µM*
CCCn1cc(-c2ccncc2)cc1C(=O)N1CCN(c2ccccc2F)CC1,45µM*,i,-20%,?
COc1ccc(-c2cc(C(=O)NC3CCNCC3)c3c(C)nn(-c4ccccc4)c3n2)cc1,25µM*,·,·,7.1µM*
CC1(c2ccccc2)N(Cc2ccccc2F)C(=O)OC12CCN(c1cccnc1)CC2 (stereo unspecified),89µM*,i,-16%[70.6 µM],89µM*
Cc1ccc(-c2ccccc2CN2CCC(C(=O)NCC3CC3)CC2)cc1Cl,35µM*,·,·,?
COc1cccc(C(=O)N2CCC(=O)N(CCC#N)C[C@H]3COc4ccc(C)cc4[C@H]32)c1,-14%,·,·,?
COc1cc(-c2nc(-c3c(C)noc3C)cc3[nH]c(C)cc23)ccn1,89µM*,i,-17%[70.6 µM],?
C=CCNC(=O)[C@@H]1Cc2cn(CC=C)c3cccc(c23)[C@H](CC(C)C)N1,?,i,-2%[70.6 µM],?
OC1CCC(NCc2ccc(-c3cnc4c(OCc5ccccc5)nccn34)cc2)CC1 (stereo unspecified),50µM*,i,4%[70.6 µM],22µM*
COCCNc1ccc2nnc(-c3ccccn3)n2n1,0%[230 µM],i,3%[70.6 µM],?
Cc1ccc(NC(=O)C2CCN(C(=O)c3ncn4c3COC(c3ccc(F)cc3)C4)CC2)cc1Cl (stereo unspecified),?,28µM*,-12%,?
COc1cccc(-c2cccc(CN3CCCC3C(=O)N3CCN(C)CC3)c2)c1 (stereo unspecified),-24%,·,·,-24%
CN(Cc1ccccc1C(F)(F)F)C(=O)c1cccc(Cl)c1,89µM*,i,0%[70.6 µM],?
Cc1ccc(Nc2ccnc(N3CCC(N[S+](=O)([O-])c4ccc(C)cc4)CC3)n2)cc1,?,·,·,32µM*
CC(C)CN1C(=O)CO[C@H](c2ccc(NC(=O)c3ccc(C(F)(F)F)cc3)cc2)[C@H]1CO,?,45µM*,13µM*,?
COc1ccccc1CCNC(=O)C1CC(c2ccc(F)c(C)c2)CN(C(=O)C2CC2)C1 (stereo unspecified),35µM*,i,-14%,40µM*
O=C1Nc2ccccc2CC12CCN2Cc1ccc(OC(F)(F)F)cc1 (stereo unspecified),45µM*,i,-15%,?
CCN(CC)C(=O)CCc1c(C)nn(-c2ccccc2)c1Oc1cccc(F)c1,?,i,-14%,?
SMILES,HEK293 tox,Luciferase inh,hNpr1 antagonist,3T3 cytotox
Cc1ccc(C)c(-c2cc3c(=O)n(CCNC(=O)c4ccc(F)cc4Cl)ccn3n2)c1,40µM*,i,-19%,32µM*
COc1ccccc1-c1nnc2ccc(C(=O)NCc3ccc(F)cc3)cn12,?,·,·,-28%
NCc1ccc(-c2cc(F)cc(F)c2)cc1,?,·,·,50µM*
COC(=O)[C@@H]1Cc2c([nH]c3ccccc23)[C@H]2C[C@@H](NCc3cccnc3)C[C@@H](c3ccc(OC(F)(F)F)cc3)N21,28µM*,i,6%,32µM*
Clc1cccnc1-c1cc(NCc2ccccn2)nc2[nH]ccc12,?,i,-2%,-25%
CNC(C)c1cccc(OC)c1 (stereo unspecified),i,·,·,i
COc1ccc2nc(C[C@@H]3C[C@@H](C(C)C)[C@H](CN4C(=O)C(C)=C(C)C4=O)C=C3C)[nH]c2c1,?,i,-17%,?
O=C(Nc1ccc(Cl)cc1)N1CCC(c2nn(-c3ccc(Cl)cc3)c(=O)[nH]2)CC1,?,i,3%,?
CCn1cc(C(CC(=O)N2CCC(C)CC2)c2cccc(Cl)c2)c2ccccc21 (stereo unspecified),40µM*,i,-16%,?
CC(C)c1nc2c(c(-c3ccc(Cl)cc3)n1)CCN(Cc1ccc(F)cc1)CC2,40µM*,·,·,?
O=C1N[C@@H]2CCN(C(=O)c3ccc(-c4ccccc4)cc3)[C@@H]2C(=O)N1Cc1ccccc1,?,?,-3%[70.6 µM],112µM*
O=C(c1ccsc1)N1CCC(N2CC(OCC3CC3)C23CCOCC3)CC1 (stereo unspecified),-24%,·,·,-23%
COCCOc1ncccc1-c1noc([C@@H]2CCCN2Cc2ccc(C(=O)O)cc2)n1,4%[172 µM],i,-13%[70.6 µM],-10%[138 µM]
Cc1noc2nc(C(C)C)cc(C(=O)NC3CCCc4c3[nH]c3c(Cl)cccc43)c12 (stereo unspecified),35µM*,i,-2%,?
O=S(=O)(c1ccccc1)N1CCN(c2cc(C3CC(O)C3)ncn2)CC1 (stereo unspecified),40µM*!,i,-21%,?
CCOC(=O)[C@H]1C[C@]2(CCCCNC2=O)N(C(=O)Cc2ccc(OC)cc2)[C@H]1c1ccco1,-23%,·,·,?
O=C(NC1CC1)c1ccc(Cn2ccn3nc4c(c3c2=O)CCCC4)cc1,?,i,-9%,?
O=C(N[C@@H]1CCC[C@@H]1C(=O)N1CCN(c2ccccn2)CC1)c1ccncc1,i,i,2%,-5%
O=C1Nc2ccccc2CC12CCN2Cc1ccc(F)cc1 (stereo unspecified),?,i,0%[70.6 µM],-25%[138 µM]
Cc1noc(C)c1[S+](=O)([O-])N1CCCC1C(=O)N1CCC(N2CCOCC2=O)CC1 (stereo unspecified),i,·,·,-7%
Cc1nc2ccccc2n1Cc1cc(C(=O)N2CCCC2)no1,40µM*,i,-28%,?
CN(C)C(=O)c1ccc2c(c1)NC(C)(COc1ccc3[nH]ccc3c1)CO2 (stereo unspecified),?,i,-14%[70.6 µM],-16%[138 µM]
